# Measurements reported in paper PMC7862700, “An all-to-all approach to the identification of sequence-specific readers for epigenetic DNA modifications on cytosine”.
# Assays:
# Assay in all cases: DAPPL (digital affinity profiling via proximity ligation, sequencing); 10 mM Tris-HCl pH 7.5, 50 mM NaCl, 1 mM DTT, 4% glycerol, room temperature, 30 min; GST-TFs on glutathione beads, 16-mer random dsDNA library, 0.1% formaldehyde crosslink after washing; high values mean tight binding
# FLI1 = target: T1, FLI1 (Homo sapiens, UniProt Q01543 1-452); conditions: protein: recombinant; tags: N-terminal GST; dsDNA, one strand shown
# T1 sequence: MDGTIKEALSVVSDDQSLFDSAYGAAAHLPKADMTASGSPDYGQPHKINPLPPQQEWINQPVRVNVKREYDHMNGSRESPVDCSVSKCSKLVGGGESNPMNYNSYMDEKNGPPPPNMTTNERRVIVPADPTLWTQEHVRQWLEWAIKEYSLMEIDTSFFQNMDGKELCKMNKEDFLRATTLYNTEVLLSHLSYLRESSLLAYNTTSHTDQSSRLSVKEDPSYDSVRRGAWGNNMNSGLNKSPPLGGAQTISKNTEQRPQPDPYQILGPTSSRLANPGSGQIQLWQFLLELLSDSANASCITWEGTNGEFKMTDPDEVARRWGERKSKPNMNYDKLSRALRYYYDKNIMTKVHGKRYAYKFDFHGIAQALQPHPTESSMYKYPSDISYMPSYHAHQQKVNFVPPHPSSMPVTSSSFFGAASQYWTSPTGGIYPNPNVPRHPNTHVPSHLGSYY
# Outline: (§1)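 Beads coated with glutathione captured GST-fused human transcription factors that had been expressed in yeast, and the factors were then given DNA barcodes and pooled with a tag-only sample. The pools were incubated with 200 nmole of a random double-stranded 16-mer DNA library in Tris/NaCl/DTT/glycerol buffer for 30 min at room temperature, washed, crosslinked with 0.1% formaldehyde and proximity-ligated with BsaI/T4 ligase at 37 °C for 1 h. PCR amplification and Illumina NextSeq500 sequencing came last. Binding signal is each hexamer's read frequency for a factor divided by its frequency for the tag-only sample.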
# ELK1 = target: T2, ELK1 (Homo sapiens, UniProt P19419 1-428); conditions: protein: recombinant; tags: N-terminal GST; dsDNA, one strand shown
# T2 sequence: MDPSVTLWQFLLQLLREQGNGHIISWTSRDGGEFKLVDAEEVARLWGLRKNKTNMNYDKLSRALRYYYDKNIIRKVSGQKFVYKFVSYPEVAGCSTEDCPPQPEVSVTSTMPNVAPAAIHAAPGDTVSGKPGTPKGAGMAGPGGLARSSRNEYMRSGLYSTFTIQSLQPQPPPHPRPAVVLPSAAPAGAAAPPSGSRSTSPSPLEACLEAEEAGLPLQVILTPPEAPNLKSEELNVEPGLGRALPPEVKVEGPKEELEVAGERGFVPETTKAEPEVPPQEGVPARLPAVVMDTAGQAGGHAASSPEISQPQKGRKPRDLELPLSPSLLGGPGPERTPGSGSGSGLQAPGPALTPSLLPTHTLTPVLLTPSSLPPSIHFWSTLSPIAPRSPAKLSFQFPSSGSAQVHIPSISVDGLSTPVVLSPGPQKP
# Outline: as §1
# GABPA = target: T3, GABPA (Homo sapiens, UniProt Q06546 1-454); conditions: protein: recombinant; tags: N-terminal GST; dsDNA, one strand shown
# T3 sequence: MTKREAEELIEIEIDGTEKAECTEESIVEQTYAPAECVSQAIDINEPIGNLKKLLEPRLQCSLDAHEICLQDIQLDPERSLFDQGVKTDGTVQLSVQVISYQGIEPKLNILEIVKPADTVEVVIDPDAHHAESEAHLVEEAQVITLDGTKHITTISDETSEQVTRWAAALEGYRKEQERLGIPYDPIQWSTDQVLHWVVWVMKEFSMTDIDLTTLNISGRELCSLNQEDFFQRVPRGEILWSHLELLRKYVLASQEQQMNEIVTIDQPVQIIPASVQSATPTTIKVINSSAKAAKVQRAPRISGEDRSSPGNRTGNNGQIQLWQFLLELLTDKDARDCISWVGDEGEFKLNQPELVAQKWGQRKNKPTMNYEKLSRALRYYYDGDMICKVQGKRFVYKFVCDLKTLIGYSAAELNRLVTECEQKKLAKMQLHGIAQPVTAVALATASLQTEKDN
# Outline: as §1
# ERG = target: T4, ERG (Homo sapiens, UniProt P11308 1-479); conditions: protein: recombinant; tags: N-terminal GST; dsDNA, one strand shown
# T4 sequence: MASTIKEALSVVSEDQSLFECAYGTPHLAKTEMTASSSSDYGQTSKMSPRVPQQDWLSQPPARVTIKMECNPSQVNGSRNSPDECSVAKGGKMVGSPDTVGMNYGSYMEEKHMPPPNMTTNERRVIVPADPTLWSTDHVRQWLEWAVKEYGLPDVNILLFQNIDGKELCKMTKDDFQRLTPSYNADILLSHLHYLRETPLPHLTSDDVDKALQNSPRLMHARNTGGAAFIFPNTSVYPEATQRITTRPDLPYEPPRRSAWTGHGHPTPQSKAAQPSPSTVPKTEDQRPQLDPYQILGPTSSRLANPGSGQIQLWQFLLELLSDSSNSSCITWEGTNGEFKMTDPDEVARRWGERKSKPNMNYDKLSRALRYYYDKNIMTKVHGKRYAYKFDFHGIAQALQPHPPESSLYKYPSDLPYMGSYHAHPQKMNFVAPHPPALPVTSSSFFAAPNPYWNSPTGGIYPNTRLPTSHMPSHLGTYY
# Outline: as §1
# ELF1 = ELF1 (Homo sapiens, UniProt P32519 1-619); conditions: protein: recombinant; tags: N-terminal GST; dsDNA, one strand shown
# Chain of ELF1 (P32519 whole entry): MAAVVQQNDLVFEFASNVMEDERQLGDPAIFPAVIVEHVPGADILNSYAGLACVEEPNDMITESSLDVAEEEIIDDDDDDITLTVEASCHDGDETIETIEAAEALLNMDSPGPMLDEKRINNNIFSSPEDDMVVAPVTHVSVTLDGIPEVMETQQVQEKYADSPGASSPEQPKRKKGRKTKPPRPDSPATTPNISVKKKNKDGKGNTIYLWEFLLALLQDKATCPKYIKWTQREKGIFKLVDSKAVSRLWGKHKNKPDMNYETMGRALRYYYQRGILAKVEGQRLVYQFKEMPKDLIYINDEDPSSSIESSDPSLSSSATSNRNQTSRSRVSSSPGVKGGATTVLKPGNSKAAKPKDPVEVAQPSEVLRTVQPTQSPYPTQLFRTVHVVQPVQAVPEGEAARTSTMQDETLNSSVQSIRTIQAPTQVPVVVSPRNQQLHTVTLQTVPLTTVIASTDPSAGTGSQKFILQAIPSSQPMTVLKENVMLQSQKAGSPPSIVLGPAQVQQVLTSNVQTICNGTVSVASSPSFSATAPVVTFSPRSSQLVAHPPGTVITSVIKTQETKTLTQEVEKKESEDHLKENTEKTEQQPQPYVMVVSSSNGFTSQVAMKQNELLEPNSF
# Outline: as §1
# EHF = target: T5, EHF (Homo sapiens, UniProt Q9NZC4 1-300); conditions: protein: recombinant; tags: N-terminal GST; dsDNA, one strand shown
# T5 sequence: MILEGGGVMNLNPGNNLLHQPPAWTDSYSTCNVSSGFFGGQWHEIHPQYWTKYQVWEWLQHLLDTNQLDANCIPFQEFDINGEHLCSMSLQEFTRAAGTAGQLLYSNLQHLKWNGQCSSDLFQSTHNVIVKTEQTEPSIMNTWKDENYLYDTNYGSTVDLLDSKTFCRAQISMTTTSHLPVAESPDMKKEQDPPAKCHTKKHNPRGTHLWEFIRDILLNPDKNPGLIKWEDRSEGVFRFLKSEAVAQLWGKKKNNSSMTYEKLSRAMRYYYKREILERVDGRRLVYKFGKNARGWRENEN
# Outline: as §1
# SPI1 = SPI1 (Homo sapiens, UniProt P17947 1-270); conditions: protein: recombinant; tags: N-terminal GST; dsDNA, one strand shown
# Outline: as §1
# SPIB = SPIB (Homo sapiens, UniProt Q01892 1-262); conditions: protein: recombinant; tags: N-terminal GST; dsDNA, one strand shown
# Chain of SPIB (Q01892 whole entry): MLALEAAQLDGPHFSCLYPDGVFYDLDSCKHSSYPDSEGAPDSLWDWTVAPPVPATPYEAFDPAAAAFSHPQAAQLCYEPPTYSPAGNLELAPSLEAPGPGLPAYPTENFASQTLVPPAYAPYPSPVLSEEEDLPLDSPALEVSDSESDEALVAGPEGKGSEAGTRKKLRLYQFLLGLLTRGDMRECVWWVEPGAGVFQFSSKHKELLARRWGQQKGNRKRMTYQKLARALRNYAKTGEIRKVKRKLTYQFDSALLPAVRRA
# Outline: as §1
# ELK3 = target: T6, ELK3 (Homo sapiens, UniProt P41970 1-407); conditions: protein: recombinant; tags: N-terminal GST; dsDNA, one strand shown
# T6 sequence: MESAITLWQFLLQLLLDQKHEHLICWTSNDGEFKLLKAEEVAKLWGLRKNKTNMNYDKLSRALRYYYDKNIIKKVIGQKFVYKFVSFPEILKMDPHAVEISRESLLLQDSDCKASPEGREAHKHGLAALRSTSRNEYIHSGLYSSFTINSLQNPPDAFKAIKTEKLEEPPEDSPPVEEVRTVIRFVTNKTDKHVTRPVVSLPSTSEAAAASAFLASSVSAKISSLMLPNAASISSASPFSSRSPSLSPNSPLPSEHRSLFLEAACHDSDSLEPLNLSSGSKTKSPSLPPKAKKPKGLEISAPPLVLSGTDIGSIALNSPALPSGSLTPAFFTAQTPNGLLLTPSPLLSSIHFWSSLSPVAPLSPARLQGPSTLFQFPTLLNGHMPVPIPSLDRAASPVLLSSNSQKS
# Outline: as §1
# FEV = target: T7, FEV (Homo sapiens, UniProt Q99581 1-238); conditions: protein: recombinant; tags: N-terminal GST; dsDNA, one strand shown
# T7 sequence: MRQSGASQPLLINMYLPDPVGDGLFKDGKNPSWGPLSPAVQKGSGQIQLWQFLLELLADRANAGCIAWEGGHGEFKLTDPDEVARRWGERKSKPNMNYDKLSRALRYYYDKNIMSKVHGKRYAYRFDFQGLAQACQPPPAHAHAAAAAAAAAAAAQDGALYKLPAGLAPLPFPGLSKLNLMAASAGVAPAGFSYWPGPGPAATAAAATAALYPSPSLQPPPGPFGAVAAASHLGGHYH
# Outline: as §1
# ETV5 = ETV5 (Homo sapiens, UniProt P41161 1-510); conditions: protein: recombinant; tags: N-terminal GST; dsDNA, one strand shown
# Chain of ETV5 (P41161 whole entry): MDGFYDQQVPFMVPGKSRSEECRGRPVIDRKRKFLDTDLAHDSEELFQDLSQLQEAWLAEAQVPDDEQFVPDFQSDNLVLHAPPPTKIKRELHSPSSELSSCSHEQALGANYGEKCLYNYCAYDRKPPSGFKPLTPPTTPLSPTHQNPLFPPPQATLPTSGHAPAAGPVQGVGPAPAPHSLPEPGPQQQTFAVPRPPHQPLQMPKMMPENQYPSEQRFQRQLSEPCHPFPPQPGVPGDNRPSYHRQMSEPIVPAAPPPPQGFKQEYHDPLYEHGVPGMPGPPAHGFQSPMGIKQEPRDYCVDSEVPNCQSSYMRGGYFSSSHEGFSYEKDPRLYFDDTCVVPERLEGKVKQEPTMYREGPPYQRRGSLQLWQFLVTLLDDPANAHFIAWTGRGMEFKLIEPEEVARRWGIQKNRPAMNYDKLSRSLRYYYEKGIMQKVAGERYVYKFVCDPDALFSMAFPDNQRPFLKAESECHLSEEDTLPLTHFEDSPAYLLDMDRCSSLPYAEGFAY
# Outline: as §1
# HSF1 = HSF1 (Homo sapiens, UniProt Q00613 1-529); conditions: protein: recombinant; tags: N-terminal GST; chain copies: 3; dsDNA, one strand shown
# Chain of HSF1 (Q00613 whole entry): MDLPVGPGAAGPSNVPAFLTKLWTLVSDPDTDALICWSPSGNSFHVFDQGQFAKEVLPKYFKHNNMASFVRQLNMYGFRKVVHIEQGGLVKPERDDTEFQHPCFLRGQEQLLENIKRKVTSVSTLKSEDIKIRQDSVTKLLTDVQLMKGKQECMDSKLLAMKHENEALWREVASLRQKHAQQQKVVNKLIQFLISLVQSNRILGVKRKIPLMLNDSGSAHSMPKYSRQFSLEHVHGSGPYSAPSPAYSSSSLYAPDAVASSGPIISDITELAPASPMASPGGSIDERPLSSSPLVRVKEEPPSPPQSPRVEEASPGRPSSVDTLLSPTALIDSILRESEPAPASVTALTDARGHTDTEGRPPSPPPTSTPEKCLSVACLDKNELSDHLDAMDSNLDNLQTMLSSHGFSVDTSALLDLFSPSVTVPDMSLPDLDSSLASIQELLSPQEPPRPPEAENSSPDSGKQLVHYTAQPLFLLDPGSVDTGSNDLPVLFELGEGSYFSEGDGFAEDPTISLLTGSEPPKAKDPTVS
# Outline: as §1
# SPIC = target: T8, SPIC (Homo sapiens, UniProt Q8N5J4 1-248); conditions: protein: recombinant; tags: N-terminal GST; dsDNA, one strand shown
# T8 sequence: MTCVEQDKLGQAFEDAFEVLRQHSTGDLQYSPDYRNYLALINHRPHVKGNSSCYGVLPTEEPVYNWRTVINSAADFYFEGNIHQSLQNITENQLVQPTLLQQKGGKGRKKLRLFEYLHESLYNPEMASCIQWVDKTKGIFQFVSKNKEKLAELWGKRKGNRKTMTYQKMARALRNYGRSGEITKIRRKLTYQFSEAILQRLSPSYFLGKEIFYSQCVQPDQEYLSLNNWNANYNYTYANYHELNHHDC
# Outline: as §1
# ELF4 = ELF4 (Homo sapiens, UniProt Q99607 1-663); conditions: protein: recombinant; tags: N-terminal GST; dsDNA, one strand shown
# Chain of ELF4 (Q99607 whole entry): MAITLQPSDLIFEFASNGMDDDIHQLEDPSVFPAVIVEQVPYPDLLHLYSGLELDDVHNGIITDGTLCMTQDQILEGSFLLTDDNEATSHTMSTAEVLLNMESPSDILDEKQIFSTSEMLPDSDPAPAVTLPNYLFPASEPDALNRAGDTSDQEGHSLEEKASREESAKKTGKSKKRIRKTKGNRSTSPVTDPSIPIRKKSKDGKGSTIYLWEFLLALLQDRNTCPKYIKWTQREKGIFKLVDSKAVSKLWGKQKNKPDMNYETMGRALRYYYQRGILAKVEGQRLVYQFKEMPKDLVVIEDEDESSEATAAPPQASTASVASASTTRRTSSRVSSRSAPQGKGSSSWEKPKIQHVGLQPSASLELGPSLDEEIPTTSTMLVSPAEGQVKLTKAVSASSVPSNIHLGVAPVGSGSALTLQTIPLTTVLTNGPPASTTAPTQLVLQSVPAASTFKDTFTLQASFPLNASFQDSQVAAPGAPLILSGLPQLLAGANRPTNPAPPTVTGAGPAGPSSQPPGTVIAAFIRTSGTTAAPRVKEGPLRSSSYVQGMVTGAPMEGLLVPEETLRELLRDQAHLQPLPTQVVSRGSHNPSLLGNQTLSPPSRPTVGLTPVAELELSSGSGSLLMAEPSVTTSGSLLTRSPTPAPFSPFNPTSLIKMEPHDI
# Outline: as §1
# ELK4 = target: T9, ELK4 (Homo sapiens, UniProt P28324-2 1-405); conditions: protein: recombinant; tags: N-terminal GST; dsDNA, one strand shown
# T9 sequence: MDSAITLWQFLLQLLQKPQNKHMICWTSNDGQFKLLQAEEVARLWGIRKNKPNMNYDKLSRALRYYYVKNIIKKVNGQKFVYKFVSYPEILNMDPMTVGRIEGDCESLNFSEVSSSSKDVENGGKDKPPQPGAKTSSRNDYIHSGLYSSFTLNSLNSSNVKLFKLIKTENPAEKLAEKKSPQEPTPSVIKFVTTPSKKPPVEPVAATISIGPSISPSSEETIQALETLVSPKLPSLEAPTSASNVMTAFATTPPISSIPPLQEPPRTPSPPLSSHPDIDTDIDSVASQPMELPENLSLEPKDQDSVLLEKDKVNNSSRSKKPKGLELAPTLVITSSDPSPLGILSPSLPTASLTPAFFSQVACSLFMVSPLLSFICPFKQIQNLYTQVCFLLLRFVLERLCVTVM
# Outline: as §1
# ETV2 = target: T10, ETV2 (Homo sapiens, UniProt O00321 1-342); conditions: protein: recombinant; tags: N-terminal GST; dsDNA, one strand shown
# T10 sequence: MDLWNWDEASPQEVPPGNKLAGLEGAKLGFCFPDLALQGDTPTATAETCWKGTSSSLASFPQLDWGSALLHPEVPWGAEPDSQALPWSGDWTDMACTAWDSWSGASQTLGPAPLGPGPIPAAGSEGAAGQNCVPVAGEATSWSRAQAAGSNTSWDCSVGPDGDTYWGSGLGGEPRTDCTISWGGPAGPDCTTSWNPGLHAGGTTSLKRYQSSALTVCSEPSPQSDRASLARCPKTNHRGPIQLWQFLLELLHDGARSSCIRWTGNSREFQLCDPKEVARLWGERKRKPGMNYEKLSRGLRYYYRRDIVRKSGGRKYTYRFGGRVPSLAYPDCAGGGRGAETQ
# Outline: as §1
# ELF3 = target: T11, ELF3 (Homo sapiens, UniProt P78545 1-371); conditions: protein: recombinant; tags: N-terminal GST; dsDNA, one strand shown
# T11 sequence: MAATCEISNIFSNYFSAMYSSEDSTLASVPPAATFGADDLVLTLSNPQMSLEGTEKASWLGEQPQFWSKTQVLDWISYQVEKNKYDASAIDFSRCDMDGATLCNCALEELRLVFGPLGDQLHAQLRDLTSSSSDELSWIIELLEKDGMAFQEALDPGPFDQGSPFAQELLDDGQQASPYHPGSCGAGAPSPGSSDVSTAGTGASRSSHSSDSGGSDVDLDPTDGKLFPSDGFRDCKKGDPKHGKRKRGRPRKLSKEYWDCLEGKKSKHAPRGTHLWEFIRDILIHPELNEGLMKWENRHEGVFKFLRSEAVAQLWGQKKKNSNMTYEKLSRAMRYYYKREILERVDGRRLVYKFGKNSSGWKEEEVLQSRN
# Outline: as §1
# CRX = CRX (Homo sapiens, UniProt O43186 1-299); conditions: protein: recombinant; tags: N-terminal GST; dsDNA, one strand shown
# Chain of CRX (O43186 whole entry): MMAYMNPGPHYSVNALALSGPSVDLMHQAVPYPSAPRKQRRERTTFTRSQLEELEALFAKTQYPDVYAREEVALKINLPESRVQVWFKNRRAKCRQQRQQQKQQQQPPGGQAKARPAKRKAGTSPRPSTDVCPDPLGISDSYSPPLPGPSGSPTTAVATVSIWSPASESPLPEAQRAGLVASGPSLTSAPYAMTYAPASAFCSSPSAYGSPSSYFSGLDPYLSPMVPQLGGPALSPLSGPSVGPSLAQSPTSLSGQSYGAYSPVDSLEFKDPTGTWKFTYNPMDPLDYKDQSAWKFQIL
# Outline: as §1
# ETV1 = ETV1 (Homo sapiens, UniProt P50549 1-477); conditions: protein: recombinant; tags: N-terminal GST; dsDNA, one strand shown
# Chain of ETV1 (P50549 whole entry): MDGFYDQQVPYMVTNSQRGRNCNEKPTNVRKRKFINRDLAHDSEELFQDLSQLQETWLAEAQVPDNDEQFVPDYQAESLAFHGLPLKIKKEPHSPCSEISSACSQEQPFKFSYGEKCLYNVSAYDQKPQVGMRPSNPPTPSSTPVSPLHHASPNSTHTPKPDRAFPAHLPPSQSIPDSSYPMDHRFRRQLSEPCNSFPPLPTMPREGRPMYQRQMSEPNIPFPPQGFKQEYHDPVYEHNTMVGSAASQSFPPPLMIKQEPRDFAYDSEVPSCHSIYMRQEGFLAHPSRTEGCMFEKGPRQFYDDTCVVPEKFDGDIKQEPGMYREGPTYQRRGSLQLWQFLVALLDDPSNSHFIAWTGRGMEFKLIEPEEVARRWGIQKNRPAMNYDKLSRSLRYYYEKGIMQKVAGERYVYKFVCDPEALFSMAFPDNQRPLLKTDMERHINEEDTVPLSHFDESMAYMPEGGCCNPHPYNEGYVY
# Outline: as §1
sequence,measurement,setting,value
AACTAC,binding signal,FLI1,"1.42 fold enrichment (6-mer frequency, TF over GST control)"
same,binding signal,ELK1,"1.42 fold enrichment (6-mer frequency, TF over GST control)"
same,binding signal,GABPA,"1.49 fold enrichment (6-mer frequency, TF over GST control)"
same,binding signal,ERG,"1.5 fold enrichment (6-mer frequency, TF over GST control)"
same,binding signal,ELF1,"1.45 fold enrichment (6-mer frequency, TF over GST control)"
same,binding signal,EHF,"1.43 fold enrichment (6-mer frequency, TF over GST control)"
same,binding signal,SPI1,"1.47 fold enrichment (6-mer frequency, TF over GST control)"
same,binding signal,SPIB,"1.47 fold enrichment (6-mer frequency, TF over GST control)"
same,binding signal,ELK3,"1.48 fold enrichment (6-mer frequency, TF over GST control)"
same,binding signal,FEV,"1.35 fold enrichment (6-mer frequency, TF over GST control)"
same,binding signal,ETV5,"1.38 fold enrichment (6-mer frequency, TF over GST control)"
same,binding signal,HSF1,"1.22 fold enrichment (6-mer frequency, TF over GST control)"
same,binding signal,SPIC,"1.35 fold enrichment (6-mer frequency, TF over GST control)"
same,binding signal,ELF4,"1.39 fold enrichment (6-mer frequency, TF over GST control)"
same,binding signal,ELK4,"1.32 fold enrichment (6-mer frequency, TF over GST control)"
same,binding signal,ETV2,"1.42 fold enrichment (6-mer frequency, TF over GST control)"
same,binding signal,ELF3,"1.31 fold enrichment (6-mer frequency, TF over GST control)"
same,binding signal,CRX,"1.2 fold enrichment (6-mer frequency, TF over GST control)"
same,binding signal,ETV1,"1.34 fold enrichment (6-mer frequency, TF over GST control)"
